For 79 compounds, calcium response results are on record in PubChem BioAssay AID492999 (Johns Hopkins Ion Channel Center, 2010).

Among all 1,700 compounds or so, about 1,100 (65%) were called active.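 The calls were made as follows: active = duplicate-averaged calcium response above the buffer-only control mean plus 5 SD of those controls; inactive = the rest.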 The set was probably picked from earlier hits. These entries were drawn from the full list.

A short description of the experiment: increase of M3R-evoked calcium signal – cell-based, validation screen, HEK293 M3R/RGS4, calcium flux, RGS4 inhibitor project (AID 492999).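 As to calcium response: integrated fluorescence ratio F max minus min over baseline F0; higher response in RGS4-induced cells means RGS4 inhibition.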 The conditions noted are these: HEK293 M3R/RGS4, carbachol calcium Fluo-4 fluorescence, at 10 µM, carbachol added at its EC20; active compounds read high, 0 = buffer wells, 100 = carbachol control. On the technique in general: Calcium flux is commonly read through the fluorescence of an indicator in the cells.
`COc1ccc(-c2csc(Nc3ccc(O)cc3)n2)cc1`: the calcium response is 10% (active).
Take `CCOC(=O)C1CCN(C(c2cc3cc(C)cc(C)c3[nH]c2=O)c2nnnn2C2CCCCC2)CC1` (centres undefined): the calcium response is 18% (active).
Take `Oc1ccc(-c2[nH]ncc2-c2nc3ccccc3s2)c(O)c1`: the calcium response was 12% (active).
Then `C#CCOc1ccc(/C=C2/C(=O)ON=C2C)cc1OCC`, with 16% (active); and `O=C(Nc1ccc(Cl)cc1)OCc1cc(-c2ccccc2)on1`, with “inactive”; and `Cc1ccc(C)c(Cn2nnc3c(=O)[nH]c(C(=O)Nc4ccc(F)cc4)nc32)c1`, with 56.5% (active).
For the compound `Cc1ccc(NC(=O)c2c(NC(=O)CCC(=O)O)sc3c2CCCCC3)cc1`, the calcium response result was “inactive”.
`O=C(CCN1CCc2ccccc2C(O)(c2ccccc2)C1)c1ccc2c(c1)OCCO2` (centres undefined): the calcium response was 100% (active).
The value for `COCCCNC(=S)N(CCN(C)C)Cc1cc2cc3c(cc2[nH]c1=O)OCCO3` was “inactive”; that for `C1=C(N2CCOCC2)/C(=C/c2nc3ccccc3[nH]2)CC1` was 49% (active).
The value for `Cn1c(-c2ccco2)nc2cc3ccccc3cc21` was “inactive”; that for `Cc1ccc(SC(CC(=O)c2ccc(C(C)(C)C)cc2)C(=O)O)cc1` (centres undefined) was “inactive”.
Then `O=[N+]([O-])c1c(NCCO)cc(Sc2nc3ccccc3s2)c2nonc12`, with “inactive”.
`CCc1ccc2oc(-c3ccc(N)cc3)nc2c1`: the calcium response is 17% (active).
With `COc1ccc(S(=O)(=O)Nc2ccc(O)c(Sc3nc4ccccc4s3)c2)cc1`, the calcium response was 23% (active).
Turning to `Cc1nc(Nc2ccc(S(=O)(=O)N3CCCC3)cc2)c2nnn(Cc3ccccc3)c2n1`, the calcium response result was “inactive”.
In the case of `Nc1ccccc1SC(C[N+](=O)[O-])c1ccccc1` (centres undefined), the calcium response is 38.5% (active).
The value for `COc1cc(/C=C2/SC(=S)N(Cc3ccccc3)C2=O)cc(OC)c1O` was “inactive”.
The value for `O=C(/C=C/c1ccc(Cl)c([N+](=O)[O-])c1)c1ccc(O)cc1` was 22% (active).
The value for `O=S(=O)(Nc1nccs1)c1ccc2c(c1)OCCO2` was “inactive”; that for `O=C1c2ccccc2NC(c2ccc(-c3cccc(Cl)c3)o2)N1O` (centres undefined) was 24.5% (active); that for `O=C(O)C(c1ccccc1)N1C(=O)/C(=C\c2ccc(-c3cccc(Cl)c3)o2)SC1=S` (centres undefined) was 13.5% (active).
Regarding `COc1ccc(C(C[N+](=O)[O-])n2nc(C)cc2C)cc1` (centres undefined), the calcium response is 10% (active).
Take `O=C(COC(=O)c1cccc(Br)c1)Nc1cccc2c1C(=O)c1ccccc1C2=O`: the calcium response result was “inactive”.
For the compound `O=C(O)c1ccc2c(c1)C(=O)N(c1ccc(/C=C/C(=O)c3ccccc3)cc1)C2=O`, the calcium response was 93% (active).
Consider `COc1ccc(/C(O)=C2/C(=O)C(=O)N(c3nc(C)c(C)s3)C2c2ccco2)cc1` (centres undefined), for which the calcium response entry was “inactive”.
Then `Cc1ccc(S/C(=N\S(=O)(=O)c2ccc(Cl)cc2)c2ccccc2)cc1`, with “inactive”.
The value for `COc1cc(/C=C2/C(=O)NN(c3cccc(Cl)c3)C2=O)cc(Br)c1O` was 30.5% (active).
With `Oc1ccc(/C=N/Nc2ccc(C(F)(F)F)cn2)cc1O`, the calcium response was 16.5% (active).
The value for `O=C(/C=C/Sc1ncn[nH]1)c1ccc(Cl)cc1` was 45.5% (active); that for `O=C1NC(c2ccc(-c3ccccc3[N+](=O)[O-])o2)C(C(=O)c2ccc(Cl)cc2)C(O)(C(F)(F)F)N1` (centres undefined) was 18.5% (active).
The value for `C#CCOc1ccc(/C=C2/C(=O)NN(c3ccccc3)C2=O)cc1OC` was 9% (active); that for `COc1ccccc1C1C(C#N)=C(N)Oc2c1c(-c1ccccc1)nn2-c1ccccc1` (centres undefined) was 34.5% (active); that for `Cc1nn(C(C)C(=O)N2CCOCC2)c(=O)c2nn(-c3ccccc3)c(C)c12` (centres undefined) was “inactive”.
Regarding `c1ccc(C[C@H]2CNCCN2CCC23CC4CC(CC(C4)C2)C3)cc1`, the calcium response was 26.5% (active).
Then `CCOC(=O)[C@@H]1[C@H]2COc3ccc(Br)cc3[C@H]2N2C(=O)N(c3ccc(Cl)cc3)C(=O)[C@@]12C`, with “inactive”; and `Cc1ccsc1/C=N/n1c(=S)[nH]nc(C)c1=O`, with 22.5% (active).
The value for `CNCC(O)c1ccc(O)c(O)c1` (centres undefined) was 21.5% (active).
The value for `CCCCC1S/C(=N/N=C/c2cccs2)NC1=O` (centres undefined) was 18% (active); that for `COc1cc(Br)cc(/C=N/c2ncn[nH]2)c1O` was 8% (active).
For the compound `CCCCOC(=O)CNc1nnc(SCC(=O)OCC)[nH]c1=O`, the calcium response is 63.5% (active).
The value for `Nc1cccc(-c2cc(-c3ccccc3)nc(-c3cccc(N)c3)n2)c1` was 13.5% (active); that for `COc1ccc(NCc2nnc(SCc3ccccc3)n2-c2ccc(OC)cc2)cc1` was “inactive”; that for `O=C1Nc2ccc(Br)cc2/C1=N/N=C/C1=C(N2CCOCC2)C(=C\c2ccccc2)/CC1` was 18.5% (active).
`COC(=O)C1CCN(C(=O)c2cc(=O)[nH]c3ccccc23)CC1`: the calcium response result is “inactive”.
Then `Cc1nn2c(=O)cc(COC(=O)c3ccc(NC(=O)C(C)(C)C)cc3)nc2s1`, with “inactive”.
With `C=CCSc1nc2c(c(=O)[nH]1)C(C(C)C)C(C#N)=C(N)O2` (centres undefined), the calcium response is 26% (active).
Regarding `Cc1cc(-c2n[nH]c(=S)n2/N=C/C(Br)=C/c2ccccc2)n[nH]1`, the calcium response is 18% (active).
The value for `CNc1nc(Nc2ccc(C)c(Cl)c2)nc(N)c1[N+](=O)[O-]` was 6% (active); that for `CCc1nnc(NS(=O)(=O)c2ccc(N=Cc3c(C)[nH]n(-c4ccc(C)cc4)c3=O)cc2)s1` was “inactive”.
The value for `CC(C)Cc1nc(Nc2ccc(S(=O)(=O)N3CCCC3)cc2)c2nnn(Cc3ccccc3)c2n1` was “inactive”; that for `COc1ccc(OC)c(S(=O)(=O)N2CCCC(C(=O)N3CCC(C(N)=O)CC3)C2)c1` (centres undefined) was “inactive”; that for `COc1cc2c(cc1O)C(SC)=NC(C)(C)C2` was 26.5% (active).
The value for `Cc1ccc(Nc2nc(N)nc(CN3CCN(Cc4ccccc4)CC3)n2)cc1Cl` was “inactive”; that for `Cc1cc(C)nc(S/C=C/C(=O)c2ccccc2)n1` was 19.5% (active).
Take `O=[N+]([O-])/C=C/c1ccc2c(ccn2Cc2ccccc2)c1`: the calcium response is 56.5% (active).
Then `COC(=O)Cn1cc(/C=C/[N+](=O)[O-])c2ccccc21`, with 33.5% (active).
Take `C=CCOc1ccc(/C=C2/C(=O)ON=C2C)cc1OCC`: the calcium response was 14.5% (active).
Then `COc1ccc(/C=C/C(=O)c2ccc(OC)cc2O)cc1`, with “inactive”.
Consider `O=C(O)c1ccc2c(=O)n3c(nc2c1)/C(=C/c1ccc(Cl)c([N+](=O)[O-])c1)CC3`, for which the calcium response entry is “inactive”.
Then `CC(=O)Nc1ccc(S(=O)(=O)Nc2nc(-c3ccc(C(C)(C)C)cc3)cs2)cc1`, with 19.5% (active).
Then `O=C(NCCCc1ccccc1)C1CCC(CNc2c(N3CCCCC3)c(=O)c2=O)CC1` (centres undefined), with “inactive”; and `Cc1nc(-c2ccccc2)sc1C(=O)/C=C/c1ccccc1`, with 10% (active).
In the case of `CCOC(=O)C1=NN(c2ccc(Cl)cc2)/C(=C/C2=NCCc3cc(OC)c(OC)cc32)S1`, the calcium response was 10.5% (active).
Then `CCOc1ccc(/C=N/NC(=O)CSc2ccccn2)cc1O`, with “inactive”; and `Brc1ccc(-c2csc(N/N=C/c3cccnc3)n2)cc1`, with 7.5% (active); and `CCc1ccc(C2C(C#N)=C(N)N(N3CCOCC3)C3=C2C(=O)CC(C)(C)C3)s1` (centres undefined), with “inactive”.
The value for `C[C@H](NC(=O)c1nc[nH]c1C(=O)NCC(=O)OC(C)(C)C)c1ccccc1` was 13% (active); that for `O=C(Nc1ccccc1)OCc1cc(-c2ccc(Cl)cc2)on1` was “inactive”.
The value for `CS(=O)(=O)N(CC(O)Cn1c2ccccc2c2ccccc21)c1cccc2ccccc12` (centres undefined) was 14.5% (active); that for `CCn1c(O)c(N=NC2=NC(=O)CS2)c2cc(C)ccc21` was “inactive”; that for `CC(C)c1nc(SCC(=O)Nc2cccc(C(=O)O)c2)c2c3c(sc2n1)CCCC3` was 27.5% (active).
With `CCOc1ccc(NC(=O)C/C(C)=N/NC(=O)Cc2cccs2)cc1`, the calcium response result is “inactive”.
Then `Cc1ccc(/C=C2\CCn3c2nc2cc(C(=O)O)ccc2c3=O)c(C)c1`, with 52% (active); and `CCC(c1nnnn1Cc1ccco1)N(Cc1cc2cc(OC)ccc2[nH]c1=O)C1CCCCC1` (centres undefined), with “inactive”.
For the compound `C=C(C)C(=O)O[C@H]1C/C(C)=C\C(=O)/C=C(\C)[C@H](O)[C@@H]2OC(=O)C(=C)[C@@H]21`, the calcium response was 26.5% (active).
The value for `Cc1c(NC(=O)c2coc(=O)c(Br)c2)c(=O)n(-c2ccccc2)n1C` was 24.5% (active); that for `O=C(/C=C/c1ccc(Cl)c([N+](=O)[O-])c1)c1cccnc1` was 9% (active); that for `Cc1ccc(Sc2cc(N3CCOCC3)nc(-c3ccccc3)n2)cc1` was 28% (active).
